Data from PubChem BioAssay (NCI).
The panel holds about 79,000 compounds, 15% with a hit somewhere; the sample as a whole holds those more often. Activity calls are given as the source filed them. No stated cut-off is given here; in the data, active means growth inhibition above about 70%; inactive means the rest.

Experiments:
[1] = NCI Yeast Anticancer Drug Screen. Data for the rad52 strain (AID 147);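 further: 0% = growth of vehicle-treated control cultures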; details: S. cerevisiae rad52 mutant growth inhibition, active compounds read high
Summary of the method: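 Genetically altered yeast (DNA damage repair defect) treated with compound; inhibition calculated relative to vehicle.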

[2] = NCI Yeast Anticancer Drug Screen. Data for the wt1 strain (AID 149);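 further: 0% = growth of vehicle-treated wt1 cultures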; details: S. cerevisiae wt1 strain (SPY 50644) growth inhibition, active compounds read high
Summary of the method: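 The wt1 strain was treated with compounds, and growth was compared with vehicle-treated cultures to give inhibition.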

[3] = NCI Yeast Anticancer Drug Screen. Data for the rad50EPP+ strain (AID 151);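 further: 0% = growth of vehicle-treated control cultures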; details: S. cerevisiae rad50 mutant strain, active compounds read high
Summary of the method: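 Strain rad50EPP+; compound exposure; % growth inhibition vs vehicle.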

[4] = NCI Yeast Anticancer Drug Screen. Data for the mgt1 strain (AID 153); details: S. cerevisiae mgt1 mutant growth inhibition, active compounds read high
Summary of the method: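 Read-out: yeast growth inhibition vs vehicle control. Strain mgt1, drawn from a panel altered in DNA damage repair or cell cycle control.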

[5] = NCI Yeast Anticancer Drug Screen. Data for the rad50 strain (AID 155);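 further: 0% = growth of vehicle-only cultures of the same strain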; details: S. cerevisiae rad50 strain growth inhibition, active compounds read high
Summary of the method: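 Cells are treated with compound, grown, and their growth is then scored against vehicle-only cultures of the same repair-deficient yeast strain.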

[6] = NCI Yeast Anticancer Drug Screen. Data for the mec2-1 strain (AID 157); details: S. cerevisiae mec2-1 strain, active compounds read high
Summary of the method: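 Cells of the genetically defined mec2-1 yeast strain are incubated with test compound. Inhibition of growth is calculated against vehicle-treated controls.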

[7] = NCI Yeast Anticancer Drug Screen. Data for the rad14 strain (AID 159);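 further: 0% = growth of vehicle-treated control cultures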; details: S. cerevisiae rad14 strain growth inhibition, active compounds read high
Summary of the method: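 Readout: yeast growth inhibition, referenced to vehicle-only cultures. Strain bears a defined alteration in DNA damage repair.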

[8] = NCI Yeast Anticancer Drug Screen. Data for the sgs1 mgt1 strain (AID 161);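 further: 0% = growth of cultures given vehicle only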; details: S. cerevisiae sgs1 mgt1 strain, active compounds read high
Summary of the method: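 Read-out: growth inhibition vs vehicle controls. Cells: mutant yeast strain deficient in DNA damage repair.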

[9] = NCI Yeast Anticancer Drug Screen. Data for the CLN2oe strain (AID 163);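 further: 0% = growth of vehicle-only control cultures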; details: S. cerevisiae CLN2oe strain, active compounds read high
Summary of the method: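 Strain altered in cell-cycle control, incubated with compound; growth compared to solvent-treated controls.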

[10] = NCI Yeast Anticancer Drug Screen. Data for the cln2 rad14 strain (AID 165);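 further: 0% = growth equal to vehicle treated cultures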; details: S. cerevisiae cln2 rad14 strain, active compounds read high
Summary of the method: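 The screen exposed genetically defined yeast (cln2 rad14) to test compounds and scored growth inhibition relative to vehicle-treated controls.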

[11] = NCI Yeast Anticancer Drug Screen. Data for the bub3 strain (AID 167); details: S. cerevisiae bub3 mutant strain, active compounds read high
Summary of the method: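 Part of a panel of yeast mutants defective in DNA damage repair or cell cycle regulation. Each strain is grown with compound, and inhibition is calculated relative to solvent-treated cultures.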

[12] = NCI Yeast Anticancer Drug Screen. Data for the wt2 strain (AID 169);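 further: 0% = growth of vehicle-treated yeast cultures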; details: S. cerevisiae wt2 strain growth inhibition, active compounds read high
Summary of the method: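 Steps: yeast strain treated with compound; growth recorded; inhibition calculated relative to cultures given vehicle alone.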

[13] = NCI Yeast Anticancer Drug Screen. Data for the mlh1 strain (AID 171);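 further: 0% = growth of vehicle-treated control cultures of the same strain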; details: S. cerevisiae mlh1 strain growth inhibition, active compounds read high
Summary of the method: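 Yeast screen: mutant strain plus compound, growth scored against vehicle control wells.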

[14] = NCI Yeast Anticancer Drug Screen. Data for the sgs1 strain (AID 173);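 further: 0% = growth of vehicle-only control cultures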; details: S. cerevisiae sgs1 mutant, active compounds read high
Summary of the method: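 Inhibition of yeast growth served as the measure. The mutant strain was treated with each compound, and growth was normalised to cultures receiving vehicle alone.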

[15] = NCI Yeast Anticancer Drug Screen. Data for the mlh1 rad18 strain (AID 175); details: S. cerevisiae mlh1 rad18 strain growth inhibition, active compounds read high
Summary of the method: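 Compound-treated yeast growth, normalised to vehicle controls. Strain bears defined DNA repair mutations.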

[16] = NCI Yeast Anticancer Drug Screen. Data for the rad18 strain (AID 177); details: S. cerevisiae rad18 mutant growth inhibition, active compounds read high
Summary of the method: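 Inhibition values reflect reduced yeast growth compared with vehicle-treated controls, using a strain engineered with a DNA damage repair defect.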

[17] = at 5.0 µM (retest, dose inferred, filed as 0.5)
[18] = at 50.0 µM (retest, dose inferred, filed as 5.0)

Measured: growth inhibition

CC1CCN(CCC(=O)c2ccc(Cl)cc2)CC1
inactive: [1]; at 1.2 µM 4% | [1]; at 3.7 µM 8% | [1]; at 11.0 µM 28% | [1]; at 33.0 µM 41% | [1]; at 100.0 µM 53% | [2]; at 1.2 µM -1% | [2]; at 3.7 µM -1% | [2]; at 11.0 µM -1% | [2]; at 33.0 µM 7% | [2]; at 100.0 µM 16% | [3]; at 1.2 µM -1% | [3]; at 3.7 µM -1% | [3]; at 11.0 µM -1% | [3]; at 33.0 µM -2% | [3]; at 100.0 µM -7% | [4]; at 1.2 µM -1% | [4]; at 3.7 µM 4% | [4]; at 11.0 µM 20% | [4]; at 33.0 µM 35% | [4]; at 100.0 µM 52% | [5]; at 1.2 µM 12% | [5]; at 3.7 µM 19% | [5]; [17] 5% | [5]; at 11.0 µM 32% | [5]; at 33.0 µM 52% | [5]; [18] 36% | [5]; at 100.0 µM 56% | [6]; at 1.2 µM 0% | [6]; at 3.7 µM 1% | [6]; [17] 9% | [6]; at 11.0 µM 3% | [6]; at 33.0 µM 17% | [6]; [18] 37% | [6]; at 50.0 µM 29.1% | [6]; at 100.0 µM 27% | [7]; at 1.2 µM 19% | [7]; at 3.7 µM 36% | [7]; at 11.0 µM 33% | [7]; at 33.0 µM 39% | [7]; at 100.0 µM 45% | [8]; [17] 16% | [8]; [18] 50% | [9]; at 1.2 µM 8% | [9]; at 3.7 µM 17% | [9]; at 11.0 µM 36% | [9]; at 33.0 µM 49% | [9]; at 100.0 µM 55% | [10]; [17] 14% | [10]; [18] 45% | [11]; at 1.2 µM 1% | [11]; at 3.7 µM 6% | [11]; [17] 18% | [11]; at 11.0 µM 11% | [11]; at 33.0 µM 24% | [11]; [18] 50% | [11]; at 100.0 µM 31% | [12]; at 1.2 µM 0% | [12]; at 3.7 µM 1% | [12]; at 11.0 µM 18% | [12]; at 33.0 µM 5% | [12]; at 100.0 µM 21% | [13]; at 1.2 µM 2% | [13]; at 3.7 µM 14% | [13]; at 11.0 µM 26% | [13]; at 33.0 µM 26% | [13]; at 100.0 µM 40% | [14]; at 1.2 µM 5% | [14]; at 3.7 µM 32% | [14]; at 11.0 µM 45% | [14]; at 33.0 µM 62% | [14]; at 100.0 µM 66% | [15]; [17] 21% | [15]; [18] 52% | [15]; at 50.0 µM 58.1% | [16]; at 1.2 µM 5% | [16]; at 3.7 µM 18% | [16]; at 11.0 µM 17% | [16]; at 33.0 µM 28% | [16]; at 100.0 µM 42%
active: [5]; at 50.0 µM 77.5% | [8]; at 50.0 µM 75.5% | [10]; at 50.0 µM 73.6% | [11]; at 50.0 µM 81.7%

O=C1C=CC(=O)N1c1ccc2c(c1)Cc1cc(NC(=O)C(F)(F)F)ccc1-2
inactive: [1]; at 1.2 µM 12% | [1]; at 3.7 µM 24% | [1]; at 11.0 µM 42% | [1]; at 33.0 µM 60% | [2]; at 1.2 µM 6% | [2]; at 3.7 µM 15% | [2]; at 11.0 µM 27% | [2]; at 33.0 µM 39% | [2]; at 100.0 µM 60% | [3]; at 1.2 µM 29% | [4]; at 1.2 µM 11% | [4]; at 3.7 µM 20% | [4]; at 11.0 µM 31% | [4]; at 33.0 µM 57% | [5]; at 1.2 µM 13% | [5]; at 3.7 µM 24% | [5]; [17] 52% | [5]; at 11.0 µM 41% | [6]; at 1.2 µM 13% | [6]; at 3.7 µM 26% | [6]; at 11.0 µM 42% | [6]; at 33.0 µM 62% | [7]; at 1.2 µM 20% | [7]; at 3.7 µM 31% | [7]; at 11.0 µM 42% | [7]; at 33.0 µM 66% | [9]; at 1.2 µM 2% | [9]; at 3.7 µM 11% | [9]; at 11.0 µM 18% | [9]; at 33.0 µM 26% | [9]; at 100.0 µM 50% | [10]; [17] 10% | [10]; [18] 51% | [10]; at 50.0 µM 62.9% | [11]; at 1.2 µM -11% | [11]; at 3.7 µM -5% | [11]; [17] 57% | [11]; at 11.0 µM 7% | [11]; at 33.0 µM 21% | [11]; at 100.0 µM 39% | [12]; at 1.2 µM 7% | [12]; at 3.7 µM 21% | [12]; at 11.0 µM 37% | [12]; at 33.0 µM 55% | [12]; at 100.0 µM 67% | [13]; at 1.2 µM 16% | [13]; at 3.7 µM 32% | [13]; at 11.0 µM 54% | [14]; at 1.2 µM 18% | [14]; at 3.7 µM 37% | [14]; at 11.0 µM 63% | [16]; at 1.2 µM 17% | [16]; at 3.7 µM 29% | [16]; at 11.0 µM 53%
active: [1]; at 100.0 µM 74% | [3]; at 3.7 µM 73% | [3]; at 11.0 µM 88% | [3]; at 33.0 µM 91% | [3]; at 100.0 µM 88% | [4]; at 100.0 µM 77% | [5]; at 33.0 µM 71% | [5]; [18] 91% | [5]; at 50.0 µM 87.7% | [5]; at 100.0 µM 80% | [6]; [17] 87% | [6]; [18] 94% | [6]; at 50.0 µM 83.5% | [6]; at 100.0 µM 77% | [7]; at 100.0 µM 83% | [8]; [17] 71% | [8]; [18] 93% | [8]; at 50.0 µM 86.6% | [11]; [18] 90% | [11]; at 50.0 µM 84.6% | [13]; at 33.0 µM 73% | [13]; at 100.0 µM 85% | [14]; at 33.0 µM 79% | [14]; at 100.0 µM 82% | [15]; [17] 91% | [15]; [18] 93% | [15]; at 50.0 µM 86% | [16]; at 33.0 µM 76% | [16]; at 100.0 µM 82%

Cc1ccc(S(=O)(=O)Oc2cc(Cl)c(Cl)cc2Cl)cc1
inactive: [1]; at 1.2 µM -1% | [1]; at 3.7 µM 4% | [1]; at 11.0 µM 9% | [1]; at 33.0 µM -5% | [1]; at 100.0 µM 17% | [2]; at 1.2 µM -2% | [2]; at 3.7 µM -4% | [2]; at 11.0 µM -7% | [2]; at 33.0 µM -9% | [2]; at 100.0 µM -12% | [3]; at 1.2 µM -1% | [3]; at 3.7 µM 9% | [3]; at 11.0 µM 27% | [3]; at 33.0 µM 28% | [3]; at 100.0 µM 66% | [4]; at 1.2 µM 0% | [4]; at 3.7 µM -2% | [4]; at 11.0 µM -6% | [4]; at 33.0 µM -9% | [4]; at 100.0 µM -8% | [5]; at 1.2 µM -2% | [5]; at 3.7 µM 6% | [5]; [17] 9% | [5]; at 11.0 µM 11% | [5]; at 33.0 µM 3% | [5]; [18] 7% | [5]; at 50.0 µM -6.5% | [5]; at 100.0 µM 17% | [6]; at 1.2 µM -1% | [6]; at 3.7 µM -1%
